# Source: PubChem BioAssay (NCATS)
# Where “and” joins values, the source holds several entries; their conditions need not be identical. Equal values may be shown once. Results filed as inconclusive are left out. A call without a number means that no potency is given here. Where a structure was tested more than once in an assay, its records may differ in their call. Calls of active or inactive are those of the source. Unless noted, calls come from the whole dose curve; as a rule, active = well fitted curve in the direction sought with a large enough effect; inconclusive = small, poorly fitted or top-dose-only effect, or another doubt; inactive = no such curve, though single readings can be large; an effect the other way counts as inactive or inconclusive.
# Experiments:
# [1] = biological target: Cytochrome P450 1A2 (Homo sapiens) (UniProt P05177); experiment: p450-cyp1a2 (AID 410; calls by dose curve; note: potency is the fitted concentration of half-maximal effect)
# Procedure, shortened: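 Read-out is luminescence from luciferin produced by CYP1A2 demethylation of Luciferin-ME (100uM, at Km). Detection reagent stopped the 60 min NADPH-dependent reaction; signals were normalized to 57 uM furafylline.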
# [2] = biological target: Glucocorticoid receptor (Homo sapiens) (UniProt P04150); experiment: GR-GFP Redistribution (AID 450;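 active = compounds whose dose series gives a full or clear partial fitted curve of increased nuclear translocation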; note: potency is the fitted concentration of half-maximal effect); details: U2OS GR-GFP nuclear translocation, laser cytometry, 2 h
# [3] = biological target: Glucocorticoid receptor (Homo sapiens) (UniProt P04150); experiment: GR-EFC Redistribution (AID 451; calls by dose curve; note: potency is the fitted concentration of half-maximal effect); details: CHO-K1 GR-EFC translocation, beta-gal luminescence, 2 h
# Procedure, shortened: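 Translocation of GR-ED fusion to nuclear EA restores b-gal, read by luminescence after 1 h room-temperature detection. Engineered CHO-K1 biosensor cells, 1,000/well, exposed 2 h at 37 C to titrations up to 46 uM final.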
# [4] = biological target: Mitogen-activated protein kinase 10 (Mus musculus) (UniProt Q61831); experiment: JNK3 AlphaScreen Assay (AID 530; active = well fitted curve in either direction with a large enough effect, not every such curve was filed as active;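 note: kinase came from lysate of stimulated human HepG2 cells; signal reports phosphorylation of biotinylated GST-cJun 1-79 at Ser73 with 10 µM ATP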)
# Procedure, shortened: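 Kinase buffer: 20 mM Tris-HCl pH 7.6, 10 mM MgCl2, 1 mM DTT, 0.1 mM Na3VO4, 0.01% Tween-20; ATP 10 uM. Substrate biotin-GST-cJun(1-79), enzyme from activated HepG2 lysates. Detection by Ser73 phospho-antibody AlphaScreen.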
# [5] = biological target: 3',5'-cyclic-AMP phosphodiesterase 4B (Homo sapiens) (UniProt Q07343); experiment: qHTS Assay for Inhibitors of PDE-IV (AID 607; active = well fitted activation curve with a large enough effect in the main read-out, with a control signal flat, not every such curve was filed as active)
# Procedure, shortened: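 HEK293 ACTOne cells with CNG channel (1000/well), endogenous PDE4; membrane potential dye, compounds up to 22.9 uM final. Fluorescence Ex 535/Em 590; RO 20-1724 (100 uM final) as reference.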
# [6] = qHTS Assay for Lipid Storage Modulators (AID 1519; calls by dose curve); details: Drosophila S3 cells, BODIPY lipid droplet/cell ratio, laser cytometry, cells loaded with oleic acid; for activity change, negative = inhibition: at 57.5 µM (top of the series)
# Procedure, shortened: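 Cells seeded at 5,000 per well were treated with compounds over a concentration series and loaded with oleic acid (400 uM, as added). Lipid droplet fluorescence (488 nm excitation, 500-530 nm channel) was read by laser-scanning cytometry and normalized to 20 uM Triacsin C.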
# [7] = biological target: Ubiquitin carboxyl-terminal hydrolase 1 (Homo sapiens) (UniProt O94782); experiment: Inhibitors of USP1/UAF1: Pilot qHTS (AID 504865);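 note: rhodamine fluorescence freed from ubiquitin-rhodamine substrate followed over time; top concentration of the series differs between compounds; nearly all actives have a fitted effect of over 35% in size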
# Procedure, shortened: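 In 50mM HEPES pH 7.8 containing 0.5mM EDTA, 1mM TCEP, 0.1 mg/ml BSA and 0.01% Tween-20, 1nM USP1/UAF1 is exposed to compound for 15 min, then Ub-Rho (150nM final) is added and fluorescence is read over time.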
# [8] = biological target: DNA dC->dU-editing enzyme APOBEC-3G (Homo sapiens) (UniProt Q9HC16); experiment: qHTS for inhibitors of Vif-A3G interactions: Validation (AID 588379)
# Procedure, shortened: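 Yellow fluorescence (Ex 488, Em 500-530) of Vif-coexpressing HeLa A3G-eYFP cells, scanned by Acumen cytometer, reports blocked A3G degradation. Cells plated at 700/well overnight at 37 deg C before compound addition, then a further overnight compound incubation at 37 deg C.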
# [9] = test system: Zika virus NS2B-NS3 protease; experiment: Primary screen GU AMC qHTS for Zika virus inhibitors (AID 1347154); note: nearly all actives have a fitted effect of over 70% in size; note: potency is the fitted concentration of half-maximal effect
# Procedure, shortened: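 Fluorogenic AMC-substrate cleavage by noncovalent NS2B-NS3 protease complex (25 nM, pH 8.0 Tris buffer with Tween 20) followed for 15 minutes at room temperature (~20% conversion). Percent inhibition from ex340/em450 signal change, fitted by 4-parameter Hill equation.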
# [10] = Primary qHTS for small molecule stabilizers of the endoplasmic reticulum resident proteome: Secreted ER Calcium Modulated Protein (SERCaMP) assay (AID 1508630)
# Procedure, shortened: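 The SH-SY5Y reporter protocol was run at 3 concentrations up to 38.3 uM (primary) or 11 concentrations (follow-up): 16 h compound, 100 nM thapsigargin for 4 h, then extracellular luciferase luminescence.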
# [11] = biological target: Cytochrome P450 2C9 (Homo sapiens) (UniProt P11712); experiment: qHTS Assay for Inhibitors and Substrates of Cytochrome P450 2C9 (AID 883); note: potency is the fitted concentration of half-maximal effect; nearly all actives have a fitted effect of over 60% in size
# Procedure, shortened: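 Turnover of Luciferin-H (100uM, KM) by 10nM human CYP2C9 was measured over 60 min at 37C with NADPH regeneration; inhibitors and some substrates reduce luminescence. Data normalized to sulphaphenazole 57uM.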
# [12] = biological target: Cytochrome P450 3A4 (Homo sapiens) (UniProt P08684); experiment: qHTS Assay for Activators of Cytochrome P450 3A4 (AID 885); note: nearly all actives have a fitted effect of over 65% in size
# Procedure, shortened: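 Human CYP3A4 dealkylates Luciferin-PPXE to luciferin, which luciferase detection converts to light. Substrate was at its KM (25uM), buffer 200mM KPO4, reaction 60 min at RT.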
# [13] = biological target: Cytochrome P450 3A4 (Homo sapiens) (UniProt P08684); experiment: qHTS Assay for Inhibitors and Substrates of Cytochrome P450 3A4 (AID 884); note: nearly all actives have a fitted effect of over 50% in size
# Procedure, shortened: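 Luminescent readout of luciferin produced by CYP3A4 (20 nM) dealkylation of Luciferin-PPXE, 25 uM (its KM). NADPH-driven reaction ran 60 min at RT after 10 min compound preincubation; data scaled to 57 uM ketoconazole as 100% inhibition.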
# [14] = biological target: Cytochrome P450 2D6 (Homo sapiens) (UniProt P10635); experiment: qHTS Assay for Inhibitors and Substrates of Cytochrome P450 2D6 (AID 891); note: potency is the fitted concentration of half-maximal effect; nearly all actives have a fitted effect of over 60% in size
# Procedure, shortened: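 Luminescent read-out of luciferin formed by 5 nM human CYP2D6 demethylating 30 uM Luciferin-ME EGE (Km level) over 60 min at room temperature after NADPH regeneration addition. Data normalized to full inhibition by 1.43 uM quinidine.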
# [15] = biological target: Cytochrome P450 2C19 (Homo sapiens) (UniProt P33261); experiment: qHTS Assay for Inhibitors and Substrates of Cytochrome P450 2C19 (AID 899); note: potency is the fitted concentration of half-maximal effect; nearly all actives have a fitted effect of over 60% in size
# Procedure, shortened: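 Reactions contain 5nM enzyme, 10uM Luciferin-H EGE (KM) and 50mM KPO4; compound preincubates 10 min at 37C, NADPH regeneration starts turnover for 60 min. Luminescence after detection reagent gives activity.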
# [16] = measured here: cell count channel max response
# [17] = measured here: lipid channel max response
# Glucocorticoid receptor (Homo sapiens), sequence (P04150 whole entry, looked up, the tested form may be a part): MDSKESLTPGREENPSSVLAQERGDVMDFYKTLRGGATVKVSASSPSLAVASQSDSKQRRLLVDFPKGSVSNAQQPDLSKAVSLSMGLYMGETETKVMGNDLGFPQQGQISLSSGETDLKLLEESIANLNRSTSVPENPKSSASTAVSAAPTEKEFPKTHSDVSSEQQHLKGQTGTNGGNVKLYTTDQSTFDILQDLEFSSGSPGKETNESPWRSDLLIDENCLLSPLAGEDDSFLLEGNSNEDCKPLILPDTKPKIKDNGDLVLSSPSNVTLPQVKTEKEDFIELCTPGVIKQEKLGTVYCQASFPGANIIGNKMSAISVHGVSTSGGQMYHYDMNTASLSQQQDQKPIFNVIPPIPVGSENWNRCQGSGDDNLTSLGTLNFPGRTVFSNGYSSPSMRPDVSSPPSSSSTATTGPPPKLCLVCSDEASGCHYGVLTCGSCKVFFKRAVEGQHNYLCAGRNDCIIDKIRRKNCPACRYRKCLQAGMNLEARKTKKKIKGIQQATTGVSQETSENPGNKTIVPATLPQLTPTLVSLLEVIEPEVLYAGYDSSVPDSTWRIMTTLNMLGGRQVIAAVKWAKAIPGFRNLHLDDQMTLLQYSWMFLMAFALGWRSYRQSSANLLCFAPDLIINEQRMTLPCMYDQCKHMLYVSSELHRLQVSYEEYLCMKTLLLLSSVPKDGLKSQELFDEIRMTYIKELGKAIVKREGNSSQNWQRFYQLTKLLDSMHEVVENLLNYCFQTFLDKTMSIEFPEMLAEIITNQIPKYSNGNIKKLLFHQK
# Cytochrome P450 2D6 (Homo sapiens), sequence (P10635 whole entry, looked up): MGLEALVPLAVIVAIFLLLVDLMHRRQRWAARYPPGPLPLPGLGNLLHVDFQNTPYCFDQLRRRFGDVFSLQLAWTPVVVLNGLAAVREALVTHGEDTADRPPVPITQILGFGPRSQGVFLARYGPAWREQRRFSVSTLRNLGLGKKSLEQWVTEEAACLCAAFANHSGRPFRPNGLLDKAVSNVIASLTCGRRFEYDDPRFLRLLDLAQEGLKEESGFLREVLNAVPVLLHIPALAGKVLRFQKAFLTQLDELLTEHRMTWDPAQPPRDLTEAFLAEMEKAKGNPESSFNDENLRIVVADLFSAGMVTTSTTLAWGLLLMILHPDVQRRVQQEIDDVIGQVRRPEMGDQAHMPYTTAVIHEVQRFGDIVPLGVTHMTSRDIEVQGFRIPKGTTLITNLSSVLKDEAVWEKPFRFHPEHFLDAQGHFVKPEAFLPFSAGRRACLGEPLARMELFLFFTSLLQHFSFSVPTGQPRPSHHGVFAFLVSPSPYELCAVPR
# DNA dC->dU-editing enzyme APOBEC-3G (Homo sapiens), sequence (Q9HC16 whole entry, looked up): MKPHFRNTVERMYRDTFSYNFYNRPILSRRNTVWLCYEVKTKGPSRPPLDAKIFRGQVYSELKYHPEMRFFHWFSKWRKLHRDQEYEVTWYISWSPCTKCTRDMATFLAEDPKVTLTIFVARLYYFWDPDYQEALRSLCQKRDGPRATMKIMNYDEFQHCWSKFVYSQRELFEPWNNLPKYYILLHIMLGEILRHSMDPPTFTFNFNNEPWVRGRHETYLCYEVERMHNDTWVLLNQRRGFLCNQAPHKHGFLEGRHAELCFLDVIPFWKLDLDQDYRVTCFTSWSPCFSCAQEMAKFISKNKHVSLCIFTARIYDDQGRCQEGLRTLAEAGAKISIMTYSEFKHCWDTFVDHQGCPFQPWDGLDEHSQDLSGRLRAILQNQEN
# Cytochrome P450 2C19 (Homo sapiens), sequence (P33261 whole entry, looked up): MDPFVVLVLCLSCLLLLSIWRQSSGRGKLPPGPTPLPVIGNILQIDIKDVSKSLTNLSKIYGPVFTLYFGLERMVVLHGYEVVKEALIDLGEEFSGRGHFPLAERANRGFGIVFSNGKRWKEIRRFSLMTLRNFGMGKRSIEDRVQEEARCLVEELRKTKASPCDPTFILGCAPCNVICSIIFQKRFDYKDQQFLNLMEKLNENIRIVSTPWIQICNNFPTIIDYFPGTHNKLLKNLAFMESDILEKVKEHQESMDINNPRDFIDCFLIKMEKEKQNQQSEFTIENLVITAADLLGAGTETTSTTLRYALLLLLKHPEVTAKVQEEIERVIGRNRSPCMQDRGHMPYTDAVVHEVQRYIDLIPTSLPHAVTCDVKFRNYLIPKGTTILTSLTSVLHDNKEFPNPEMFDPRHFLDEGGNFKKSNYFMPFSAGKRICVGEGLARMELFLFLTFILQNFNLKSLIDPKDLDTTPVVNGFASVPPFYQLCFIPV
# Cytochrome P450 3A4 (Homo sapiens), sequence (P08684 whole entry, looked up): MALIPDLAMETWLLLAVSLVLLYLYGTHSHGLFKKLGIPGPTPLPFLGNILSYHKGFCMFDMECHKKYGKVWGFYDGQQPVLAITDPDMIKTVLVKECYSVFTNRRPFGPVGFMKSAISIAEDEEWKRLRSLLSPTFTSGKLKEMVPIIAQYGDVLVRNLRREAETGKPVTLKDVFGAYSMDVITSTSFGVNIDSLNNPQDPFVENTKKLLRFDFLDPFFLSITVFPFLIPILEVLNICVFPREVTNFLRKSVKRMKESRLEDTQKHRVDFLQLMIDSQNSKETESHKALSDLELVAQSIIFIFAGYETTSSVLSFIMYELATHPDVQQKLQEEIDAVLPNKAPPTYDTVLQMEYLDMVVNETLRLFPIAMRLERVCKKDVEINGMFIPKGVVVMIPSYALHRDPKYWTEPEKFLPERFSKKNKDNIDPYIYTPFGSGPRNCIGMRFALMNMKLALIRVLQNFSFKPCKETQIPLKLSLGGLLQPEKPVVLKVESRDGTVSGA
# 3',5'-cyclic-AMP phosphodiesterase 4B (Homo sapiens), sequence (Q07343 whole entry, looked up): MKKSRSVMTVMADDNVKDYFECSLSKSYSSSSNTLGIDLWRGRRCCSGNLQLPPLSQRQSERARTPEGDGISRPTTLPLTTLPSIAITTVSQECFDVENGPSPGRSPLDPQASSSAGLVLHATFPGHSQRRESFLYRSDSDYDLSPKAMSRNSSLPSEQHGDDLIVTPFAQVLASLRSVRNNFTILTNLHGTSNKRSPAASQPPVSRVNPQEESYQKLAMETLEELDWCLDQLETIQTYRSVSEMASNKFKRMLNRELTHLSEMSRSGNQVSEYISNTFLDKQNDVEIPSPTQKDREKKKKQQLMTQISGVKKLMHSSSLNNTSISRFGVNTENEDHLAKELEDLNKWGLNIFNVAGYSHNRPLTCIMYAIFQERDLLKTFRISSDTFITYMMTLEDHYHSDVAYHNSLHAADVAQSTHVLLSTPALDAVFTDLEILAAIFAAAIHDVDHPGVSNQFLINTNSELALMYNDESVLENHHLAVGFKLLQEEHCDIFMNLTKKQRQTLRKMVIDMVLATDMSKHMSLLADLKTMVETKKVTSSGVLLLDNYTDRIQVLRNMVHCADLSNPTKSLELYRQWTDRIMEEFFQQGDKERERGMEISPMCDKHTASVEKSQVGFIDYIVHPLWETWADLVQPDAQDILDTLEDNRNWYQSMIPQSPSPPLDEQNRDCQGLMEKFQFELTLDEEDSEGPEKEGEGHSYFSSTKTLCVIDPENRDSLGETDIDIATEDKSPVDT
# Ubiquitin carboxyl-terminal hydrolase 1 (Homo sapiens), sequence (O94782 whole entry, looked up): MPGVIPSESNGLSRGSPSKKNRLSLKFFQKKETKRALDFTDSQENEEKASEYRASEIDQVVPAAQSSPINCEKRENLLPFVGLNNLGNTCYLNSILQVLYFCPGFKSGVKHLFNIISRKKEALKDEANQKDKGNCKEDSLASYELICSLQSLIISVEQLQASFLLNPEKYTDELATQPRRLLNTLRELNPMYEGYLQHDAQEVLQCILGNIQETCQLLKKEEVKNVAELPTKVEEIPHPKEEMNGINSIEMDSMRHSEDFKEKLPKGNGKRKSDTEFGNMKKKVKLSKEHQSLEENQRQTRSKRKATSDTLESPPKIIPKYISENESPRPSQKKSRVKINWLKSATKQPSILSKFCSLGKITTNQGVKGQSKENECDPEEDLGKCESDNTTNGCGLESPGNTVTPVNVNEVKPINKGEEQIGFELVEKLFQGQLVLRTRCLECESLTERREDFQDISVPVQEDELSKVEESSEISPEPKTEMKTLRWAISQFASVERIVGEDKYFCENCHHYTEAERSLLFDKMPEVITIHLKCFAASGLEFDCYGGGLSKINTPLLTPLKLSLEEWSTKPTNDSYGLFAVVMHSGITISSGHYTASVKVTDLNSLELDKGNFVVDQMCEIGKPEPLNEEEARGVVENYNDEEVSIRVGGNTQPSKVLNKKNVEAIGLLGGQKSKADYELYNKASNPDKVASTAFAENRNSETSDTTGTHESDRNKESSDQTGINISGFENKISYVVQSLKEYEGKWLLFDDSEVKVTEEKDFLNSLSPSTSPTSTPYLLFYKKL
# Cytochrome P450 1A2 (Homo sapiens), sequence (P05177 whole entry, looked up): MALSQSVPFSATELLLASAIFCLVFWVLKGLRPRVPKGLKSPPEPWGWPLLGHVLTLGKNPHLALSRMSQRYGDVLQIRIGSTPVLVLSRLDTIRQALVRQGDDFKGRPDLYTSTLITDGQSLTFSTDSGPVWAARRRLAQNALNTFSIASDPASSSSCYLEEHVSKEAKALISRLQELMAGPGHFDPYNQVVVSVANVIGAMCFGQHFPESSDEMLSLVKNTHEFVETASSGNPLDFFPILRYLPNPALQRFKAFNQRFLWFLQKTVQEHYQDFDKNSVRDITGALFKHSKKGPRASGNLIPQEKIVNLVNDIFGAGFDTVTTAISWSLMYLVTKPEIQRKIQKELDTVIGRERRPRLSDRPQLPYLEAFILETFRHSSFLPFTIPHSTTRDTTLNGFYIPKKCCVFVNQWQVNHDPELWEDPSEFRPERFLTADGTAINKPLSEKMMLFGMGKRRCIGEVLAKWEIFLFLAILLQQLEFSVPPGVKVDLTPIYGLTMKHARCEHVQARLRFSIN
Compound,Potency [1],Potency [2],Potency [3],Potency [4],Potency [5],"activity change, negative = inhibition [6]","max response [6, 16]","max response [6, 17]",Potency [7],Potency [8],Potency [9],Potency [10],Potency [11],Potency [12],Potency [13],Potency [14],Potency [15]
N[C@](CC1c2ccccc2Oc2ccccc21)(C(=O)O)[C@@H]1C[C@@H]1C(=O)O,31.6 µM (active),> 46 µM (inactive),> 46 µM (inactive),inactive,inactive,5.89% (inactive),12.4%,20%,inactive,inactive,inactive,inactive,–,–,–,–,–
CCCCCCCCCCCCCCCC(=O)NC(C)C,inactive,> 46 µM (inactive),> 46 µM (inactive),inactive,inactive,0.0182% (inactive),-14.5%,-16.6%,–,inactive,inactive,inactive,–,–,–,–,–
COc1cc(N)c(Cl)cc1C(=O)CCC1CCN(CCNS(C)(=O)=O)CC1,inactive,> 46 µM (inactive),> 46 µM (inactive),inactive,inactive,6.39% (inactive),24.1%,32.4%,inactive,inactive,inactive,inactive,0.251 µM (active),inactive,–,–,–
COc1ccc2c(c1)CCC1[C@@H]2CCC2(C)[C@@H](NCCCCCCN3C(=O)C=CC3=O)CC[C@@H]12 (stereo partly drawn),inactive,> 46 µM (inactive),> 46 µM (inactive),inactive,inactive,-5.78% (inactive),16.2%,8.52%,–,inactive,inactive,inactive,–,–,–,–,–
C1=C(CN2CCOCC2)COc2c1cccc2OC[C@@H]1CNCCO1,12.6 µM (active),> 46 µM (inactive),> 46 µM (inactive),inactive,inactive,0.797% (inactive),5.43%,3.99%,inactive,inactive,inactive,inactive,–,inactive,–,–,–
O=C(O)c1c2ccccc2cc2ccccc12,0.2 µM (active),–,–,inactive,–,8.27% (inactive),24.6%,34.2%,inactive,inactive,26.7 µM (active),inactive,–,–,inactive,–,–
COc1cc(N)c(Cl)cc1C(=O)OCCCN1CCCCC1,inactive,> 46 µM (inactive),> 46 µM (inactive),inactive,inactive,2.57% (inactive),19.2%,21.4%,inactive,inactive,inactive,inactive,–,inactive,–,0.126 µM (active),–
NC1(C(=O)O)C[C@H](C(=O)O)[C@H](C(=O)O)C1 (stereo partly drawn),inactive,> 46 µM (inactive),> 46 µM (inactive),inactive,inactive,1.98% (inactive),12.8%,14.8%,–,inactive,inactive,inactive,6.31 µM (active),–,–,–,398 nM (active)
C[C@](N)(C(=O)O)c1ccc(-c2nn[nH]n2)cc1,39.8 µM (active),> 46 µM (inactive),> 46 µM (inactive),inactive,–,7.08% (inactive),7.75%,14.3%,inactive,inactive,inactive,inactive,–,–,–,–,–
CCS(=O)(=O)N(C)[C@@H]1c2cc(C#N)ccc2OC(C)(C)[C@H]1O,20 µM (active) and inactive,> 46 µM (inactive),> 46 µM (inactive),inactive,inactive,2.68% (inactive) and 2.28% (inactive),17.8% and 15.2%,22.1% and 18.9%,inactive,inactive,inactive,inactive,–,inactive,–,–,–
CCCn1c(=O)c2[nH]c(-c3ccc(OCC(=O)Nc4ccc(C(C)=O)cc4)cc3)nc2n(CCC)c1=O,–,> 46 µM (inactive),> 46 µM (inactive),inactive,–,5.04% (inactive),6.38%,10.1%,inactive,inactive,inactive,inactive,–,–,–,–,–
N#Cc1cc2[nH]c(=O)c(=O)[nH]c2cc1[N+](=O)[O-],31.6 µM (active),> 46 µM (inactive),> 46 µM (inactive),inactive,–,2.55% (inactive),12.9%,17.2%,–,inactive,inactive,inactive,–,–,–,–,–
N[C@H](C(=O)O)c1ccc(C(=O)O)cc1,inactive,> 46 µM (inactive),> 46 µM (inactive),inactive,–,-2.07% (inactive),-4.05%,-7.12%,inactive,inactive,inactive,inactive,–,–,–,–,–
CC(=O)O[C@H](CC(=O)O)C[N+](C)(C)C,–,> 46 µM (inactive),> 46 µM (inactive),inactive,–,5.24% (inactive),15%,18.1%,inactive,inactive,inactive,inactive,–,–,–,–,–
N[C@@H](C(=O)O)[C@H](CC(=O)O)c1ccc(Cl)cc1,inactive,–,> 46 µM (inactive),inactive,inactive,-4.76% (inactive),-14.9%,-17.6%,–,inactive,inactive,inactive,–,–,–,2.51 µM (active),–
N[C@@H](C(=O)O)c1ccc(C(=O)O)c(C(=O)O)c1,inactive,> 46 µM (inactive),> 46 µM (inactive),inactive,inactive,1.89% (inactive) and 0.925% (inactive) and 9.39% (inactive),-4.21% and -1.65% and 13.2%,-0.754% and -2.49% and 18.8%,inactive,inactive,inactive,inactive,–,–,–,7.94 µM (active),316 nM (active) and 3.16 µM (active)
